# Laboratory results from ChEMBL document CHEMBL3988442, “University of Dundee, Small-Polar-MMV Screening Library” (2021).
# Among all 48,000 compounds or so, about 13,000 (27%) showed an effect of 50% or more. The list shows a part of the results.
# System: Wolbachia pipientis
# Assay: Anti-Wolbachia Cell-Based Screen
# Assay type: functional
# Design: scale not given: in the data most compounds retested in dose-response had high values
# Conditions: 5 µM
row,Structure (SMILES),Percent Effect [%]
1,CC(=O)NCC(=O)N1Cc2nc(COCc3csc(C)n3)oc2C1,5.619
2,CC(c1ccc(Cl)cc1)N1CCN(CCCS(N)(=O)=O)CC1 (stereo unspecified),8.4
3,COc1ccc(C(C#N)NC(=O)CC2=CCCCC2)c(OC)c1 (stereo unspecified),-6.467
4,CCOc1nnc(CN(CC)CC(=O)NC(C)(C)C)s1,93.91
5,CN1CCN(c2ncccn2)CC1C(N)=O (stereo unspecified),76.51
6,COCCS(=O)(=O)Nc1cc(Cl)ccn1,7.348
7,Cc1nc(N2CCCC2)nc2c1CCN(Cc1ccco1)CC2.O=C(O)C(F)(F)F,-6.041
8,CC(C)NC(=O)N1CCC2(CC1)CN(C(=O)NC(C)C)CCO2,117
9,CCC1COCCN1C(=O)CNC(=O)c1ccsc1 (stereo unspecified),-5.336
10,CN(C)Cc1nn(C)c2c1CN(C(=O)c1ccc[nH]1)C2.O=C(O)C(F)(F)F,-9.086
11,CSC1(CNC(=O)N(C)Cc2sccc2C)CCOCC1,7.6
12,CCc1nc(CN(C)C2CCN(Cc3cnc(C)cn3)C2)no1 (stereo unspecified),5.773
13,c1cncc(CN(Cc2ccsc2)Cc2ccc(C3CCCCO3)o2)c1 (stereo unspecified),-4.94
14,CCOCCN1CCN(c2ccc(C#N)cn2)CC1CC (stereo unspecified),137.2
15,Cc1ccc(N2C[C@@H]3CN(C(=O)c4ccccc4)CCO[C@@H]3C2)nn1.O=C(O)C(F)(F)F,-9.523
16,COc1ccc(Oc2ncccc2F)cc1CN1CCCC1,-25.38
17,c1csc(-c2nc(CNC3CCc4ncnn4C3)co2)c1 (stereo unspecified),-0.5039
18,O=S(=O)(NCCCN1CC=CC1)c1cncc(Cl)c1,-17.29
19,CC(C)(O)CCc1ccc(C(=O)NCC2CCCOC2)cc1 (stereo unspecified),-16.45
20,Cc1cccc(NC(=O)Cn2ncc(SCC(N)=O)c(Cl)c2=O)c1C,-8.805
21,Cc1nc(C2CCCCC2)sc1C(=O)O,-7.894
22,O=C(c1cccc2c1OCCO2)N1CCCCC1Cn1cccn1 (stereo unspecified),4.366
23,CCn1nc(C)cc1C(=O)N1CC[C@H](OC)[C@H]2CN(CC3CC3)C[C@H]21.O=C(O)C(F)(F)F,3.94

row,Structure (SMILES),Percent Effect [%]
1,Cc1cc(CN2CCc3nc(C(C)C)nc(O)c3CC2)c(C)s1,120.7
2,CN(C)CCNC(=O)[C@H]1C[C@@H]2CN(C(=O)NC3CCCC3)C[C@H]1O2.O=C(O)C(F)(F)F,6.498
3,O=C(O)C(F)(F)F.O=C1CC[C@H]2[C@H](CCN2c2ccccn2)N1CC1CCOCC1,-16.88
4,Cc1ccc(Cl)cc1N1CCC(CNC(=O)CCn2ccnc2)C1 (stereo unspecified),19.22
5,O=C(c1ccccc1F)N1CC(c2nc(-c3ccc[nH]c3=O)no2)C1,1.982
6,COc1ccc(C(=O)N2Cc3cc(C)ccc3OCC2CN(C)C)cc1.Cl (stereo unspecified),72.78
7,CN(CC(=O)NS(=O)(=O)c1ccsc1)Cc1ccccc1,-14.35
8,Cc1ccc(NC(=O)N2CCC(NC(=O)c3ccc(C)o3)CC2)cc1,-6.266
9,c1ccc2nc(N3CCCCC3)c(NCc3nnc4n3CCC4)nc2c1,-16.15
10,COC(=O)CSCc1noc(-c2ccc(C)cc2)n1,-9.658
11,CO[C@@H]1CCN(Cc2ccc(C)o2)[C@H]1Cc1ccccc1.O=C(O)C(F)(F)F,10.3
12,CNC(=O)[C@@H](C1CC1)N1CCC[C@H]1C(=O)NCC(C)C.Cl,5.18
13,Cc1ccc(C(=O)N2C[C@@H]3CN(S(C)(=O)=O)CCO[C@@H]3C2)s1,-10.28
14,CNC(=O)CN1CCO[C@H]2CN(CC3CCOC3)C[C@H]21.O=C(O)C(F)(F)F.O=C(O)C(F)(F)F (stereo partly specified),19.99
15,CCCN1CCC2(C1)c1ccccc1S(=O)(=O)N2Cc1ccccc1.O=C(O)C(F)(F)F (stereo unspecified),16.14
16,COc1nn(C)cc1C(=O)N1CCC(C)CC1,127.9
17,O=C(C1CC(=O)N(C2CCCC2)C1)N1CCN(CCn2cccc2)CC1 (stereo unspecified),-10.58
18,Cc1cc(C(O)CCNC(=O)COc2ccccc2F)c(C)o1 (stereo unspecified),1.741
19,CC(C)[C@H]1CN(Cc2ccncc2)C[C@@H]1NC(=O)C1(C#N)CCOCC1,101.3
20,Cc1cccc(C)c1OCCCN1CCC(n2cncn2)CC1,115.1
21,CC(=O)N1CCCN(C(=O)NCCc2cc(Cl)cc(Cl)c2)CC1,8.517
22,COc1cnc(N2C[C@H](CO)C[C@H](CN3CCOCC3)C2)nc1,-6.58
23,CC1COCCN1C(=O)COc1cccc(Oc2ccccn2)c1 (stereo unspecified),91.48

row,Structure (SMILES),Percent Effect [%]
1,Cc1cnn(C2CN(Cc3nc(-c4cccnc4)no3)C2)c1,94.26
2,CC(C)N1CCCC1c1csc(N)n1 (stereo unspecified),125.7
3,CCc1ccc(C(NC(=O)CN(C)S(C)(=O)=O)C(C)(C)C)o1 (stereo unspecified),-2.175
4,COC1CCCN(C(=O)Nc2nc(C)n(C)n2)C1 (stereo unspecified),-6.454
5,CC[C@H]1CN(C(=O)C2CC2)CC[C@H]1CC(=O)NCCN1CCOCC1,0.8633
6,O=C(c1ccoc1)N1CCCN(CC2CCOc3ccccc3C2)CC1 (stereo unspecified),-7.228
7,O=C(NCC1CC1)C1CN(Cc2cccs2)Cc2ccnn2C1 (stereo unspecified),124.8
8,CN1C[C@@H](NC(=O)C(C)(C)C)C[C@H]1C(=O)NCc1ncc[nH]1,-5.014
9,COc1ccc(S(=O)(=O)NCC(C)(O)c2cccs2)cc1Cl (stereo unspecified),0.9761
10,CNC(=O)[C@@]12CCC3(CCN(C(=O)COC)CC3)[C@@H]1CN(S(C)(=O)=O)C2,102.3
11,COc1cc(C(=O)N2CCCS2(=O)=O)ccc1C,-0.1842
12,O=C(C1CC1)N1CC[C@H]2C(=O)N(c3ccsc3)CCO[C@H]2C1,9.146
13,CCC(O)Cn1nc(-c2ccc(C(=O)O)cc2)cc1-c1cccc(F)c1 (stereo unspecified),112
14,NCc1ccc(N2CCN(c3ncccn3)CC2)c(F)c1,3.698
15,C[C@@H](NC(=O)c1cnccn1)c1c(-c2ccc(Cl)cc2)noc1C(=O)O.Cl,-1.348
16,NCCc1nc(N[C@@H](CO)c2ccccc2)c2ccccc2n1,20.3
17,COc1ccc(-c2cn[nH]c2)cc1CNC1CCCC1,-15.21
18,CC(NC(=O)NCCCOC1CCCCC1)c1nncn1C (stereo unspecified),12.39
19,CCc1nsc(N2CCn3c(nnc3C(F)(F)F)C2)n1,3.315
20,CCNC(=O)CCC(=O)Nc1ccc2nn(C(C)C)cc2c1,9.58
21,O=C1OCCC1N1CCN(c2ccc(O)cc2)CC1 (stereo unspecified),4.942
22,Cc1cc(C(=O)N2CCc3c(CN(C)C(C)C)n[nH]c3C2)[nH]n1,101.7
23,CN(C)CC(=O)N1CCC2(CC1)COCCN(c1ncccn1)C2,104.4

row,Structure (SMILES),Percent Effect [%]
1,CC(=O)NCC(=O)N1CCc2c(CNc3ncccn3)cncc2C1.Cl,-3.566
2,CC(=O)NC[C@H]1OC[C@@H](NC2CCC(F)(F)CC2)[C@@H]1O,-10
3,FC(F)(F)c1cc(C2CCCN(Cc3cccnc3)C2)n[nH]1 (stereo unspecified),5.486
4,Cc1c(-c2nc(-c3cccc(CN4CCOCC4)c3)no2)cnn1C,-3.312
5,O=S(=O)(c1cccnc1)N1CCN(CC(O)c2cccs2)CC1 (stereo unspecified),-0.3613
6,N#Cc1c(C2CCOC2)cc(-c2ccc(N3CCCCC3)cc2)nc1N (stereo unspecified),2.752
7,CCOCC1CN(C(=O)c2ccsc2)Cc2nn(C)cc21 (stereo unspecified),-7.597
8,CC(=O)N[C@@H]1CN(C(=O)CC2CCOCC2)C[C@H]1O,144.5
9,O=C(NCc1ccco1)c1cccc(CN2CCCC2CO)c1 (stereo unspecified),-23.86
10,COc1ccccc1OCc1cc(C(=O)N2CCC(NC(C)=O)C2)n[nH]1 (stereo unspecified),-14.62
11,Cc1cc(NC(=O)CCc2ccsc2)n(C)n1,5.21
12,COCCNC(=O)[C@H]1C[C@@H]2CCN(CCc3ccccc3)C[C@H]2O1.O=C(O)C(F)(F)F,28.03
13,Cc1nnc(SCCCNC(=O)Cc2ccc3c(c2)OCO3)s1,-3.831
14,Cc1nc(C2CCCN2C(=O)CN(C)Cc2ccccc2)no1 (stereo unspecified),10.99
15,O=C(c1ccc(Cl)cc1)N1CCn2c(nn(-c3ccc(Cl)cc3)c2=O)C1,107.9
16,Cc1noc2nc3c(c(C(=O)/N=c4\[nH]nc(C(C)C)s4)c12)CCC3,96.48
17,CCCNC(=O)c1cc2c([nH]c1=O)CC(c1cccs1)CC2=O (stereo unspecified),1.208
18,Cc1nc(C)c(C(=O)N2CCc3cc(F)ccc3C2C)o1 (stereo unspecified),-9.87
19,COc1cccc(C(=O)N2CCCCC2CNC(N)=O)c1 (stereo unspecified),4.596
20,Cc1cc(NC(=O)Cn2ccccc2=O)n(C)n1,-5.406
21,Cc1nn(CC(=O)O)c(C)c1NS(=O)(=O)c1cc2ccccc2s1,90.4
22,O=C(c1ccncc1)N1CCn2c(nnc2-c2ccccc2)C1,-8.4
23,O=C1CC(NS(=O)(=O)c2ccc(F)c(Cl)c2)CN1 (stereo unspecified),135.6

row,Structure (SMILES),Percent Effect [%]
1,COCC1CCN(C(=O)c2cc(O)nc(CC(C)C)c2)CC1,9.231
2,CCN(CC1CCOC1)C(=O)c1ccccc1S(C)(=O)=O (stereo unspecified),84.82
3,O=C1NCC(c2ccc(F)cc2)Cc2[nH]c(CCN3CCCC3)nc21 (stereo unspecified),95.37
4,CC1CN(c2ncccc2C(=O)N[C@@H]2CCCc3ccccc32)CCN1 (stereo partly specified),127.7
5,CC(C)COCC(NC(=O)Cc1ccn[nH]1)c1ccco1 (stereo unspecified),-5.318
6,c1cnnc(N2CCCC(NCc3cccc4c3OCO4)C2)c1 (stereo unspecified),3.932
7,COc1ccc(Cl)cc1NCC(=O)N(Cc1cccnc1)C1CC1,0.4709
8,CC(C)(C)OC(=O)Cn1cccc(S(=O)(=O)N2CCCCCC2)c1=O,-1.938
9,O=C(NCC(O)c1ccsc1)Nc1cccs1 (stereo unspecified),136.4
10,Cc1ccc(NC(=O)C2CSCN2C(=O)c2cnccn2)c(C)c1 (stereo unspecified),-0.3998
11,COc1ccc(-c2cn(CCSc3ncn[nH]3)nn2)cn1,4.594
12,NC(=O)N1Cc2nccn2CC(Cn2ncccc2=O)C1 (stereo unspecified),106.3
13,COCCNC(=O)C[C@@H]1COC[C@H]2CN(C(=O)COC)C[C@@H]12,99.69
14,CO[C@@H]1CN(c2ccccc2)S(=O)(=O)[C@@]12CCNC2,127.8
15,Cc1[nH]ncc1C(=O)NCC1CCC2(CC1)OCCO2,-7.861
16,Cn1cc(CN(C(=O)c2ccc(O)c(Cl)c2)C2CC2)cn1,100.3
17,O=C(NC[C@H]1CCCN1)c1cc(COc2cccc(C(F)(F)F)c2)[nH]n1,-12.79
18,O=C(c1ccc(O)cn1)N1CCOC(c2ccc(Cl)c(Cl)c2)C1 (stereo unspecified),-8.844
19,N#CCCN(Cc1cccnc1)C(=O)c1ccc(OCC2CC2)cc1,-3.781
